# Bioassay records deposited in PubChem by The Scripps Research Institute Molecular Screening Center.
# PRMT1 FP inh: inhibitors of human PRMT1; recombinant PRMT1, activity-based probe fluorescence polarization; Q99873; 370,000 compounds, 1.3% hits; inhibition, % at 2.79 µM;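 active means inhibition above about 21% made by adding two undisclosed values, limit read from the data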
# PAD4 FP inh: PAD4 (human) enzyme inhibition | Q9UM07 | recombinant PAD4, RCA probe fluorescence polarization | inhibition, % at 6.36 µM | 330,000 compounds, 0.41% hits | AID 485272;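 active means percent inhibition above a cutoff equal to the mean of all tested compounds plus 3 SD, cut at about 15% in these data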;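 further: 0% = PAD4 with RCA probe and DMSO and 100% = probe without PAD4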
# TCR CD3 inh: inhibitors of human TCR-CD3 interaction; inhibition, % at 9.4 µM; 360,000 compounds, 0.37% hits; TAMRA-labeled TCR probe fluorescence, biochemical; AID 651800; in the data active means inhibition above about 19%;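 further: recombinant mutant TCR 2C K166C tagged with TAMRA read by polarization; 0% = receptor in buffer alone and 100% = receptor with positive control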
# Fam108B counter: Fam108B inhibition, counter-screen for RBBP9 inhibitors. AID 1947. 300,000 compounds, 0.33% hits. inhibition, % at 9.51 µM. recombinant Fam108B, FP-Rh probe fluorescence polarization;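 active means inhibition above the screen mean inhibition plus 3 SD, computed separately per campaign, cut at about 18% in these data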;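 further: inhibitors lower polarization as less probe binds the enzyme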
# PME-1 primary: PME-1 (human) inhibition; recombinant PME-1, FP-Rh probe fluorescence polarization; Q9Y570; 320,000 compounds, 0.53% hits; inhibition, % at 5.9 µM;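 active means inhibition above the campaign mean of all compounds plus 3 SD, cut at about 26% in these data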;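 further: competitive labeling of PME-1 active site by serine hydrolase directed probe; 0% = PME-1 with DMSO and 100% = wells lacking PME-1 enzyme; inhibitors block probe labeling so polarization falls and inhibition rises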
# Target sequence (Q9Y570 whole entry, looked up): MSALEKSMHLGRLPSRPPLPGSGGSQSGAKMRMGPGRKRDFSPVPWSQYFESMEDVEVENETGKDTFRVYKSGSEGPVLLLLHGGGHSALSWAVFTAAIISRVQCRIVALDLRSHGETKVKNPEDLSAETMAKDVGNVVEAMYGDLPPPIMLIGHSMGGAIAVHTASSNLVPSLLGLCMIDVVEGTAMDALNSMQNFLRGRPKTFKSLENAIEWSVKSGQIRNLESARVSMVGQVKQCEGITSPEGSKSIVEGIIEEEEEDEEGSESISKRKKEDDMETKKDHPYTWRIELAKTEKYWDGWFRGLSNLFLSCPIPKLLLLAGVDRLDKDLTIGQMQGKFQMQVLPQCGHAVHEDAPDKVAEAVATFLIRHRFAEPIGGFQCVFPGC
# SIAE inh: inhibitors of human sialic acid acetylesterase SIAE | 370,000 compounds, 0.69% hits | SIAE FP-Rh probe binding, fluorescence polarization | inhibition, % at 9.66 µM | Q9HAT2 | AID 1053197;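 active means inhibition above a cutoff: mean of compounds within the control limits plus 3 SD of those, cut at about 17% in these data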;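 further: 0% = plate median of compound wells and 100% = probe without SIAE protein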
# Fam108b inh conf: Fam108b (mouse) hydrolase inhibition, confirmation assay. recombinant Fam108b, FP-Rh probe fluorescence polarization. 930 compounds, 44% hits. inhibition, % at 9.51 µM. shares compounds with Fam108B counter;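 active means inhibition above a limit from the primary screen, the mean over all compounds plus 3 SD, cut at about 19% in these data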;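 further: 0% = median of active Fam108b wells and 100% = catalytically dead S170A mutant; inhibitors free the probe so polarization falls as inhibition rises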
# Fam108b ABPP HTS: mouse ABHD17B inhibition; recombinant Fam108b, gel-based ABPP, fluorophosphonate probe; inhibition, % at 20 µM; shares compounds with Fam108B counter; 260 compounds, 44% hits; in the data active means inhibition above about 40%
# * = called active by the depositor; . = no result shown; + = active, no number. Compounds with a hit are over-represented: about 2.6% of the library has one in this group of screens.
SMILES,PRMT1 FP inh,PAD4 FP inh,TCR CD3 inh,Fam108B counter,PME-1 primary,SIAE inh,Fam108b inh conf,others
Cc1[nH]n(C(N)=S)c(=O)c1N=Nc1ccccc1C(F)(F)F,-3,-2,-6,24*,2,14,27*,
O=C(Nc1cccc(C(F)(F)F)c1)c1ccc2nc(-c3ccco3)c(-c3ccco3)nc2c1,3,-26,-7,52*,30*,-2,6,
C[C@@H]1N[C@H]2N(C1=O)c1ccccc1[C@@]21C[C@@H]2C(=O)N[C@](C)(O1)c1nc3ccccc3c(=O)n12,5,.,.,.,.,4,.,
COc1cc2c(C#N)c(N3CCCC3)nc(N)c2c(N)n1,7,-9,5,2,14,-1,.,
Cc1cc(CSc2ccccc2)ccc1NC(=O)c1ccc(Cl)c([N+](=O)[O-])c1,0,-3,-1,25*,-2,11,63*,Fam108b ABPP HTS=20
CC(=O)c1ccc(NC(=O)/C(=C\c2ccco2)NC(=O)c2ccco2)cc1,20,-8,-2,-1,-5,-6,.,
CCCCOCCCNC(=O)C[C@H]1C[C@@]2(C(=O)OC)C(=C[C@H](C3CCCC3)O[C@@H]2C)N(CCc2ccc(OC)c(OC)c2)C1=O,1,.,.,.,.,-2,.,
CC[C@@H](OP(=O)(O)[C@@H](C)N)C(=O)O,0,.,.,.,.,-3,.,
Cc1cccc(C)c1NC(=O)c1cccc2c1-c1ccccc1C2=O,3,-2,-5,0,-1,-5,.,
CN(C)C(=O)c1cn(-c2ccccc2)nc1-c1cccs1,-2,1,-7,0,-5,-4,.,
CCOc1ccc(-n2c(SCC(=O)Nc3ccc(S(=O)(=O)Nc4nccs4)cc3)nnc2-c2ccccc2)cc1,2,.,.,.,.,-44,.,
O=C(O)C1Nc2ccc(Br)cc2C2C=CCC12 (stereo not given),.,8,.,55*,-14,.,35*,Fam108b ABPP HTS=40*
COC1=C[C@H](C(=O)NC2CCN(Cc3ccccc3)CC2)C(C)C(c2ccccc2)CC1=O (stereo not given in full),-3,.,.,.,.,2,.,
CC(C)c1onc(C(=O)N2CCOCC2)c1[N+](=O)[O-],-4,-3,-9,0,1,-4,.,
Cc1cc(N/N=C/c2ccc(O)cc2O)nc(-c2ccccc2O)n1,.,9,.,34*,65*,.,14,
COc1ccc(CNC(=O)c2ccc3nccnc3c2)cc1,-1,-1,-2,19*,-1,-6,5,
CCOc1ccc2nc(Cl)c(C3CC(c4ccccc4)=NN3C(=O)c3ccco3)cc2c1 (stereo not given),.,-1,.,0,-9,.,.,
CCOc1ccc(C2Nc3cccc4cccc(c34)N2)cc1OC,1,-3,3,25*,5,11,10,
CSC1=NSC2=NC(=O)/C(=C/c3coc4ccc(O)cc4c3=O)C(=N)N12,25*,-24,-10,28*,-5,-28,17,
CC1=CC(=O)c2c(O)ccc(O)c2C1=O,.,23*,.,71*,26,.,43*,Fam108b ABPP HTS=65*
CN(C)c1ccc(NC(=O)c2cccc(C(=O)Nc3ccc(N(C)C)cc3)n2)cc1,6,3,-4,21*,-18,11,32*,Fam108b ABPP HTS=35
O=C(O)C1Nc2c(O)cccc2C2C=CCC12 (stereo not given),19,-3,72*,66*,14,64*,57*,
Cc1ccc(NC(=O)c2cc3ccccc3cc2O)cc1,-2,0,8,7,1,-6,.,
Oc1ccc(C=NNc2ccnc3cc(Cl)ccc23)c(O)c1O,.,.,.,.,.,.,.,Fam108b ABPP HTS=80*
C=CCN1C(=O)[C@@H](CC(=O)N2CCN(C(=O)c3ccco3)CC2)[C@]2(C(=O)OCC)CCCCC/C=C/12,-1,.,.,.,.,1,.,
SMILES,PRMT1 FP inh,PAD4 FP inh,TCR CD3 inh,Fam108B counter,PME-1 primary,SIAE inh,Fam108b inh conf,others
Cc1sc2ncnc(N/N=C/c3ccccc3O)c2c1C,-1,-3,-1,19*,17,3,0,
COc1cc(OC)cc(C(=O)/C=C2\Sc3ccccc3N2C)c1,0,-2,6,0,-1,6,.,
COC(=O)[C@]12C[C@H](CC(=O)NCc3cccc4ccccc34)C(=O)N(CCc3ccc(OC)c(OC)c3)C1=C[C@H](COCc1ccccc1)O[C@@H]2C,3,.,.,.,.,-3,.,
COc1ccc(CN(C)CC#Cc2ccccc2)c(OC)c1,0,.,.,.,.,4,.,
COc1cc2c(c(OC)c1OC)C1(CCCCC1)CC2NS(=O)(=O)C(C)C (stereo not given),0,.,5,.,.,5,.,
CCCCCCCCCCCCCCCC[N+](C)(C)CCN(Cc1ccc(OC)cc1)c1ncccn1,.,8,.,22*,6,.,22*,
Nc1ccc(C(=O)N/N=C/c2cn(Cc3ccccc3)c3ccccc23)cc1,-1,.,1,.,.,14,.,
Cc1cccc(C)c1NC(=O)CSc1nnc(-c2ccco2)c(-c2ccco2)n1,.,-4,.,26*,0,.,14,
FC(F)(F)c1cccc(N2CCN(C3=Nc4ccccc4Sc4ccccc43)CC2)c1,2,.,.,.,.,3,.,
COc1cc(OC)c(NC(=O)C2CCCO2)cc1Cl (stereo not given),0,-3,3,18*,7,4,-3,
O=C(Nc1ccc(N2CCOCC2)cc1)Nc1ccc2nc(-c3ccco3)c(-c3ccco3)nc2c1,10,0,-1,26*,65*,9,13,
Cc1cc(C)cc(Nc2nc(-c3ccc(S(=O)(=O)N4CCCC4)cc3)cs2)c1,2,-3,0,24*,16,22*,0,
CCN(CC)c1ccc(/C=N/Nc2nc3ccccc3[nH]2)c(O)c1,0,-11,-3,21*,7,28*,19*,
Cn1nc(-c2ccc(Cl)cc2)nc2c(=O)n(C)c(=O)nc1-2,.,75*,.,71*,37*,.,73*,
COc1ccc(CN2C/C(=C/C3=CCCCC3)N(C(=O)OCc3ccccc3)C2=N)c(OC)c1,-1,.,.,.,.,-4,.,
O=C(O)C1=C[C@H](c2csc3ccccc23)C[C@H](OCc2ccc(CO)cc2)O1,6,-2,-5,32*,-3,4,-5,
Cc1ccc(-c2cc(C(=O)OCC(=O)N(C)C3CCS(=O)(=O)C3)c3ccccc3n2)o1 (stereo not given),16,1,0,-9,-5,4,.,
CCOc1ccc(NC(=O)c2cc(-c3ccc(Cl)cc3)nc3ccccc23)cc1,-4,.,.,.,.,3,.,
CC(C)CN(Cc1cc(=O)oc2cc(-c3ccccc3)c(O)cc12)CC(C)C,3,2,-7,42*,-2,6,19*,
